# The campaign covered roughly 320,000 compounds. About 1,300 (0.41%) were called active. Another 3% or so got no clear call; they are omitted. The rule behind the calls is not given here. These entries were drawn from the full list. Measured potencies and affinities stand elsewhere.
# Test: growth inhibition of non-replicating M. tuberculosis (AID 488890);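 note: plate controls were DMSO cells for no effect and high antibiotic wells for full effect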
# Conditions: Mycobacterium tuberculosis non-replicating, at 25 µM, stronger effect = higher value
row,SMILES,inhibition [%]
1,COc1ccc(Cl)c2sc(N(CCN(C)C)C(=O)CCS(=O)(=O)c3ccc(C)cc3)nc12,26.4
2,O=C(NCC1CCCN(C(=O)c2cccnc2)C1)c1ccc(-c2ccccc2)cc1 (centres undefined),-2.83
3,O=C(O)c1ccc(Nc2ncc([N+](=O)[O-])cc2[N+](=O)[O-])cc1,5.68
4,O=[N+]([O-])c1ccc(Nc2ccc(Cl)cc2)nc1,16.9
5,COc1ccc(CCNC(=O)c2ccc(S(=O)(=O)N(C)c3ccccc3)cc2)cc1OC,-1.9
6,O=C(CC1CCCC1)Nc1cc(C(F)(F)F)ccc1-n1cncn1,12.3
7,c1ccc(Nc2ccccc2Nc2ccccn2)nc1,0.46
8,c1ccc(Nc2ccccn2)nc1,3.72
9,Cc1cccc(NC(=O)c2cccc(Cn3cc(Br)c([N+](=O)[O-])n3)c2)c1C,-0.16
10,COc1ccccc1NC(=O)c1ccc(-c2ccccc2[N+](=O)[O-])o1,25
11,Cc1cccc(NC(=O)COC(=O)c2ccc([N+](=O)[O-])o2)c1C,61.9
12,O=C(NCc1cccnc1)c1ccc([N+](=O)[O-])o1,62.8
13,Cc1ccccc1Cn1nnc(C(=O)Nc2cccc(C)c2C)c1N,26
14,COc1cc(NC(=O)c2ccc([N+](=O)[O-])o2)ccc1NC(=O)c1ccco1,66.5
15,Cc1ccc(CNC(=O)c2ccc(Br)o2)cc1,71.9
16,Cc1cccc(NC(=O)c2ccco2)c1C,-14.2
17,O=C(NCc1ccccc1)c1cc[n+](Cc2ccccc2)cc1,-1.18
18,Cc1ccc(C(C)(C)NC(=O)C2CCC(=O)N(C3CCCCCC3)C2)cc1 (centres undefined),8.48
19,Cc1ccccc1CC(=O)N1CCN(S(=O)(=O)c2cccs2)CC1,-18.2
20,O=C(Cc1ccccc1)NC(c1ccco1)c1c(O)ccc2ccccc12 (centres undefined),11.6
21,O=C(NCc1ccccc1)C1=C[C@@H](c2csc3ccccc23)C[C@@H](OCCCCO)O1,-6.19
22,NC(=O)c1cc(S(=O)(=O)N2CC=C(c3ccccc3)CC2)cs1,-1.59
23,N#CCc1ccc(NC(=O)CSc2nnc(C3CC3)n2C2CC2)cc1,-7.07

row,SMILES,inhibition [%]
1,CC(=O)OCC(=O)Nc1ccc(SC(F)F)cc1,-17.3
2,COc1ccc(CNC(=O)N2CCN(c3cccc(C)c3C)CC2)cc1OC,47.1
3,Cc1ccc2nc(-c3ccncc3)cc(C(=O)N3CCC4(CC3)OCCO4)c2c1,8.38
4,O=C(CSc1ncn(-c2ccccc2)n1)Nc1nccs1,12.5
5,Cc1cc(OC2CCCCC2)nc(-c2ccccc2O)n1,0.01
6,C=C1CCC[C@]2(C)C[C@H]3OC(=O)C(CNC(CC)CO)[C@H]3CC12 (some centres undefined),34.3
7,O=C(Nc1nccs1)c1ccc(N2C(=O)C3CCCCC3C2=O)cc1 (centres undefined),6.17
8,O=C(NC12CC3CC(CC(C3)C1)C2)c1ccc([N+](=O)[O-])cc1,74.3
9,Cc1ccc(C(=O)Nc2cccc3ccccc23)o1,26.4
10,Cc1cc(C)nc(NC(=O)c2ccc([N+](=O)[O-])o2)n1,70.5
11,O=C(COC(=O)c1ccc([N+](=O)[O-])o1)Nc1cccc2ccccc12,71.3
12,O=C(Nc1cccc(NC(=O)c2ccccc2Cl)c1)c1ccc([N+](=O)[O-])o1,8.06
13,O=C(Nc1ccc(Cc2ccncc2)cc1)c1ccc(Br)o1,-2.73
14,O=C(NC12CC3CC(CC(C3)C1)C2)c1ccc(-c2ccc(Cl)cc2)o1,64.3
15,Cc1c([N+](=O)[O-])cc(C(=O)Nc2ccc(Cc3ccncc3)cc2)cc1[N+](=O)[O-],59.9
16,O=C(NCCCN1CCN(CCCNC(=O)c2cccc(Cl)c2)CC1)c1cccc(Cl)c1,43.3
17,CCOc1ccc(NC(=O)CN(C)C(=O)c2ccc(C)o2)cc1OCC,-1.16
18,Cc1ccc(-c2cc(C(=O)Nc3cccnc3)[nH]n2)c(O)c1C,3.48
19,CC(C)NC(=O)CCn1nc(-c2ccc(Cl)cc2)c2ccccc2c1=O,10
20,FC(F)(F)c1cc(-c2ccco2)nc(N2CCN(c3ccccc3)CC2)n1,-1.1
21,O=C(CCNC(=O)c1ccc(Br)cc1)NCc1ccco1,6.14
22,CC(=O)c1cccc(S(=O)(=O)NCCC(=O)O)c1,-0.2
23,CN1CCN(c2ccccc2NC(=O)c2ccc([N+](=O)[O-])o2)CC1,44.3

row,SMILES,inhibition [%]
1,O=C(Nc1ccccc1N1CCOCC1)c1ccc([N+](=O)[O-])o1,67.3
2,NS(=O)(=O)c1ccc(O)c(NC(=O)c2ccc([N+](=O)[O-])o2)c1,76.7
3,Cc1cc(C)c2nc(NC(=O)c3ccc([N+](=O)[O-])o3)sc2c1,62.3
4,CCn1ncc(Br)c1C(=O)Nc1cc(C)cc(C)c1,-11
5,C=C1CCC2[C@](C)(CO)[C@H](O)CC[C@@]2(C)[C@@H]1/C=C/C1=CCOC1=O (some centres undefined),-9.71
6,CC(C)c1ccc(C(C(=O)NC2CCCC2)N(C(=O)CNC(=O)c2ccco2)c2cccnc2)cc1 (centres undefined),-5.98
7,O=C(NS(=O)(=O)Nc1ccccc1)C1=C(N2CCCC2)COC1=O,12.7
8,CCOC(=O)N1CCN(C(=O)CSc2nc3c([nH]c4ccccc43)c(=O)n2CCOC)CC1,-12.8
9,COC(=O)c1nn(-c2cccc(C)c2)c2nnc(Cc3ccc(C)cc3)c(=O)n12,-0.72
10,COc1ccc(NC(=O)N2CCCC2C(=O)NC2CCCC2)cc1 (centres undefined),-20.1
11,COc1cccc2c1OCC(C(=O)O)C2 (centres undefined),-4.89
12,COc1ccccc1N1CCN(C(=O)C2CC=CCC2C(=O)O)CC1 (centres undefined),-0.47
13,CCOC(=O)C1CCN(C(=O)c2ccc3c(=O)n4c(nc3c2)CCCCC4)CC1,-14.7
14,Cn1nc(-c2ccccc2)c(/C=N/O)c1Cl,-12.1
15,O=Nc1c(-c2ccccc2)[nH]n(-c2ccccc2)c1=O,63
16,Cc1sc2ncnc(N3CCCCC3C)c2c1C (centres undefined),32.6
17,CCOc1ccc(S(=O)(=O)N2CCCC(C(=O)NCc3ccccc3)C2)cc1 (centres undefined),-11.6
18,CN(C)C=NC(=O)c1cn(-c2ccc(F)cc2)c(=O)c2ccccc12,-9.03
19,O=C(N/N=C/c1ccco1)c1ccncc1,54.4
20,COc1ccccc1/C=C/C=N/NC(=O)c1ccccn1,70.9
21,O=C(N/N=C/C=C/c1ccco1)c1cnccn1,-12.5
22,O=C(N/N=C/C=C/c1ccccc1)c1cnccn1,15.9
23,O=C(N/N=C/C=C/c1ccccc1[N+](=O)[O-])c1cccnc1,-8

row,SMILES,inhibition [%]
1,COc1ccccc1/C=C/C=N/NC(=O)c1cnccn1,5.21
2,O=C(N/N=C/C=C\c1ccccc1)c1cnccn1,11.4
3,O=C(N/N=C/C=C\c1ccccc1[N+](=O)[O-])c1cccnc1,-10.7
4,COc1ccc(CNC(=O)c2ccc[nH]2)cc1,34.3
5,CC(=O)N1CCN(c2ccc(NC(=O)c3ccc4c(c3)OCCO4)cc2Cl)CC1,27.7
6,Cc1cccc(OCC(=O)OC(C)C(=O)Nc2ccc(S(=O)(=O)N3CCCCC3)cc2)c1 (centres undefined),17.6
7,C=C(C)CSc1nnc(-c2cc(OC)c(OC)c(OC)c2)n1N,-11
8,COc1ccc(C2=NN(C(=O)CN3CCCC3)C(c3ccc(OC)cc3)C2)cc1 (centres undefined),-5.46
9,O=C(N/N=C/c1ccncc1)c1ccccc1,67.6
10,O=C(O)CC/C(=N\NC(=O)c1ccncc1)c1ccccc1,37.3
11,C/C(=N/NC(=O)c1ccncc1)c1ccccc1,49.1
12,O=C(N/N=C/C=C/c1ccccc1)c1ccc(Br)cc1,-16.8
13,CC1(C)OC(c2ccccc2)=C/C(=C/C=Nc2ccccc2)O1,14.4
14,C/C=C/C=N\NC(=O)c1ccncc1,57.5
15,Cn1cc(C(=O)N/N=C/C=C/c2ccccc2)ccc1=O,-14.3
16,Cc1ccccc1N=C/C=C1/C=C(c2ccccc2)OC(C)(C)O1,32.8
17,CCCOc1ccc(Cc2c(O)nc(SC)[nH]c2=O)cc1,8.21
18,CCC1(c2ccccc2)NC(=O)N(CC(=O)NC2CCCCCC2)C1=O (centres undefined),15.6
19,CCOC(=O)c1nn(-c2ccc(Cl)cc2C)ccc1=O,-14.1
20,Cc1c(C(=O)N(C)C)c2cc(Cl)ccc2n1O,8.07
21,Cc1ccccc1NC(=O)OCc1ccccc1,71.6
22,COc1ccc(C(=O)COC(=O)c2ccc(-n3cnnn3)cc2)c(OC)c1,-4.6
23,COc1cccc(C(=O)Nc2ccccc2F)c1,-15.1

row,SMILES,inhibition [%]
1,O=C(COC(=O)/C=C/c1ccco1)NCc1ccc(Cl)cc1,44.8
2,COc1ccccc1C(=O)OCCN=C1NS(=O)(=O)c2ccccc21,3.36
3,O=C(N/N=C/C(Br)=C/c1ccccc1)c1cccnc1,56.4
4,CC(/C=N/NC(=O)c1ccncc1)=C\c1ccccc1,56.6
5,O=[N+]([O-])c1ccc(C=Nc2cccc3ccccc23)s1,68.5
6,O=c1oc(-c2cccc([N+](=O)[O-])c2)nc2ccccc12,67.8
7,Cc1ccc2nc(-c3ccccc3)oc(=O)c2c1,76.6
8,COc1ccc(-n2c(/C=C/c3ccc(O)cc3)nc3ccccc3c2=O)cc1,20.1
9,CCOc1ccc(-c2nnc(-c3ccccc3)o2)cc1,78.4
10,COc1ccc(-c2csc3nc(-c4ccc(C)cc4)oc(=O)c23)cc1OC,2
11,CCOc1ccc(-c2cc(C(=O)O)c3ccccc3n2)cc1,0.34
12,COc1ccc(/C=C/c2cc(C(=O)O)c3ccccc3n2)cc1,3.28
13,O=S(=O)(Cc1ccccc1)N1CCCc2ccccc21,28.1
14,Cc1[nH]c2ccc(C(=O)NCCCN(C)C3CCCCC3)cc2c1C,7.44
15,Cc1sc2nc(SCC(=O)NCCOCCO)n(C)c(=O)c2c1C,-0.17
16,Cc1ccc(C(=O)NCC(=O)OCn2nnc3ccccc3c2=O)cc1,4.09
17,Cc1nn(Cc2ccccc2)c2c1C(c1ccc(Cl)cc1)C(C#N)=C(N)O2 (centres undefined),11.4
18,COC(=O)c1sccc1NC(=O)c1c(-c2ccccc2)noc1C,27.9
19,CC1CC(=O)Nc2ccccc2N1C(=O)CN1CCN(C=O)CC1 (centres undefined),4.41
20,c1ccc(C2C3=C(Nc4ncnn42)c2ccccc2CCC3)cc1 (centres undefined),9.65
21,CCCC(=O)C1=C(O)C(C(=O)OC)C(C)(C)CC1=NC(C)C (centres undefined),-5.24
22,CC(C)(C)c1ccc(-n2ncc3c2CCCC3NC(=O)CCN2CCCO2)cc1 (centres undefined),19.6
